# From PubChem BioAssay (NCI)
# Several values for one entry are separate records, joined by “and”; a condition that tells them apart may be missing. Equal values may be shown once. Compounds without any hit were thinned out: in the full panel of roughly 83,000, 20% have a hit.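 Activity criterion: percent growth below 10, measured after cells in 96-well plates were exposed to a single compound concentration for 48 hours.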 Unmarked numbers belong to inactive results. Activity calls are given as the source filed them.
# Test system: HOP-92 NSCLC
# Experiment: NCI-60 one-dose screen, 48 h (100 = growth as untreated, 0 = no growth, -100 = all killed)
# Conditions: 10 µM unless noted
row,SMILES,growth
1,O=C(Nc1ccc2ccccc2c1)c1cc2ccccc2cc1O,63.7%
2,N=C(N)SCc1c2ccccc2c(CSC(=N)N)c2ccccc12,32.2%
3,NNCCc1ccccc1,83.1% and 102%
4,Brc1ccc(/C=C(/C2=NCCN2)n2ccc3ccccc32)cc1,34.3%
5,C=C(c1ccc(C(=O)O)cc1)c1cc2c(cc1C)C(C)(C)CCC2(C)C,68.4%
6,N=C(N)c1ccc(-c2ccc(-c3ccc(Cl)c(Cl)c3)s2)cc1,74.4%
7,C=C(CN1CC=CCC1)[C@@H]1CC[C@]2(COC(C)=O)CC[C@]3(C)[C@H](CC[C@@H]4[C@@]5(C)CC[C@H](O)C(C)(C)[C@@H]5CC[C@]43C)[C@@H]12,92.7%
8,O=[N+]([O-])c1cc(C(F)(F)F)ccc1Sc1ccc(C(F)(F)F)cc1[N+](=O)[O-],120%
9,CCn1cc(C(=O)NN=C2CCCC2)c(=O)c2ccc(C)nc21,90.6%
10,O=C(Nc1ccc(Cl)c(Cl)c1)Nc1ccc(Cl)c(Cl)c1,-86.2% (active) and -5.71% (active)
11,Cn1c(=O)c2c(nc(Nc3cc(=O)[nH]c(=O)[nH]3)n2Cc2ccccc2)n(C)c1=O,80.5%
12,CCOC(=O)c1c(-c2ccc(OC)cc2)c(C#N)c2c(C#N)c(N)nn2c1N,15.4%
13,COc1cc(/C=N/NC(=O)CCN2c3ccccc3Sc3ccccc32)cc(OC)c1OC,61.5%
14,O/N=C(/c1ccccc1)c1ccc2c3c(cccc13)CC2,49.4% and 64.9%
